PubChem BioAssay (NCI)
About 83,000 compounds went through this panel and 20% of them were active in at least one assay; those are over-represented in the sample as a whole.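 The endpoint reported here, percent growth, reads 100 for growth as untreated, 0 for no net growth and -100 for all cells dead.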 The source made the active and inactive calls. The calls were made as follows: active = growth percent below 10; inactive = the rest.

System: HL-60(TB) leukemia
Assay: NCI-60 one-dose screen, 48 h (100 = growth as untreated, 0 = no growth, -100 = all killed)
Details: 10 µM unless noted

| Compound | growth |
| --- | --- |
| O=S(=O)(N=C1C(Cl)=C(Cl)C(=NS(=O)(=O)c2ccccc2)C(Cl)=C1Cl)c1ccccc1 | 48.5% (inactive) |
| CC1(C)C(N)=Nc2cc(OCCCCN3Cc4ccccc4C3)c(OCC3CC3)cc21 | 99.7% (inactive) |
| O=S(=O)(O)CCl | 94.7% (inactive) |
| O=C(CCl)N1c2ccccc2Oc2ccc3ccccc3c21 | -0.539% (active) |
| CCOc1ccc2nc(C)cc(Nc3ccc(Br)cc3)c2c1 | 107% (inactive) |
| O=C1/C(=C/c2ccc(Cl)cc2)CN(Cc2cn(CCCNc3ccnc4cc(Cl)ccc34)nn2)C/C1=C\c1ccc(Cl)cc1 | -46.7% (active) |
| O=C(CNc1nc(-c2ccc(Cl)cc2)cs1)Nc1ccc(-c2nc3ccccc3s2)cc1 | 99.3% (inactive) |
| O=C(Nc1cccc(NC(=O)C2CCCCC2)c1)c1ccccn1 | 95.4% (inactive) |
| COc1ccc(C2CC(c3ccc(Nc4ccnc5cc(Cl)ccc45)cc3)=NN2C=O)cc1 (centres undefined) | -42.6% (active) |
| COc1cccc2c1O/C(=C\c1ccc([N+](=O)[O-])s1)C2=O | 39% (inactive) |
| O=C(COc1cccc(/C=C2\COc3ccccc3C2=O)c1)Nc1nccs1 | -58.4% (active) |
| [O-][n+]1c(Cl)cc(Cl)c2ccccc21 | 84.9% (inactive) |
| COc1ccc(/C=C\C(=O)/C=C/c2ccc(OC)cc2)cc1 | 50.2% (inactive) |
| COc1ccc(-c2cc(-c3ccccc3)nc(SCCCCCCC(=O)NO)n2)cc1 | 8.06% (active) |
| ClC1=C2NC=NC2n2c(nnc2-c2ccc(Cl)cc2)N1 (centres undefined) | 118% (inactive) |
| O=c1ccn(C2CC(O)C(O)C(CO)O2)c(=O)[nH]1 (centres undefined) | 90.4% (inactive) |
| COc1ccc(/C(C)=N/NC(=O)CSc2nc3ccccc3c(=O)n2Cc2ccc(S(N)(=O)=O)cc2)c(OC)c1 | 102% (inactive) |
| C=C(C)[C@@H]1CC[C@]2(C(=O)N3CCN(C)CC3)CC[C@]3(C)[C@H](CC[C@@H]4[C@@]5(C)CC(CCCNC(C)=O)(CCCNC(C)=O)[C@H](OC(C)=O)C(C)(C)[C@@H]5CC[C@]43C)[C@@H]12 | 94% (inactive) |
| CCN(CC)CCCC(C)Nc1ccnc(/C=C/c2ccc(Cl)cc2)c1 (centres undefined) | 65.9% (inactive) |
| COc1cc(/C=C/C(=O)N2CCC=CC2=O)cc(OC)c1OC | -13.1% (active) |

| Compound | growth |
| --- | --- |
| COC(=O)c1ccc2[nH]c(O)c(C(=Nc3ccc(N(C)C(=O)CN4CCN(C)CC4)cc3)c3cccc(OC)c3)c2c1 | -35.9% (active) |
| O=C1CCC23OC(C(O)c4ccccc4N12)C1C(Br)=NOC13 (centres undefined) | 96% (inactive) |
| CCOC(=O)c1cc(C(=O)c2cc(OC)c(OC)c(OC)c2)n2nc(C)ccc12 | -24.2% (active) |
| COc1cc2c(=O)n(CCCN(C)C)c3c4cc[nH]c4ncc3c2cc1OC | 75.3% (inactive) |
| C[N+](C)(C)CCOC(OCC[N+](C)(C)C)(c1ccccc1)c1ccccc1 | 110% (inactive) |
| C=C1CC2(OC1=O)C(=O)Nc1ccccc12 (centres undefined) | 31.6% (inactive) |
| CCOC(=O)c1c2c(n3c1NCC3)-c1ccccc1C2=O | 86.8% (inactive) |
| COc1ccc(-c2n[nH]c(=O)c3nc(NC(=S)Nc4ccc(Oc5ccccc5)cc4)sc23)cc1 | 92.9% (inactive) |
| O=c1[nH]c(Cl)nc2c1cnn2-c1ccccc1 | -2.45% (active) |
| CCCCCCCOc1cccc(/C=C2/C(=O)N=C3SCCCN32)c1 | 95.2% (inactive) |
| O=C1/C(=C/c2ccccn2)SC(=S)N1N1CCOCC1 | 97.2% (inactive) |
| O=S(=O)(NCCNc1cc(-c2c(-c3cccc(O)c3)nc3sccn23)ccn1)c1ccc(Br)cc1 | 77.6% (inactive) |
| CC(C)c1ccc(Cn2ccc3c4c(N)nc(NC5CC5)nc4ccc32)cc1 | -68.8% (active) |
| COc1cc(OC)cc(C2CC(=O)Nc3c2c(C)nn3-c2nc3ccccc3[nH]2)c1 (centres undefined) | 9.31% (active) |
| COc1ccccc1NC(=O)COc1ccc(/C=C2/Oc3cc4occc4c(OC)c3C2=O)cc1OC | 87.5% (inactive) |
| COc1cc(CNC(=O)Cc2ccccc2)ccc1OCc1cn(-c2ccc(F)cc2)nn1 | 104% (inactive) |
| O=C(c1ccc(C(F)(F)F)c(Cl)c1)N(Cc1ccc(Cl)cc1)c1ccc(-c2cc(C(F)(F)F)[nH]n2)c(O)c1 | -14.9% (active) |
| CCOc1ccc(I)cc1 | 128% (inactive) |
| COc1ccc2c(c1)oc1c(C)c3c(c(C)c12)C(=O)N(CCN1CCOCC1)C3=O | 87.6% (inactive) |
